MITF TRPM1 HTS: increases MITF-driven TRPM1 promoter luciferase signal. SK-MEL-5 TRPM1-promoter luciferase, 24 h; % of positive control, neutral wells = 0. activation, % at 12.5 µM. 300,000 compounds, 0.75% hits. AID 588334;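 active = mean activation of at least 80% with every replicate also reaching 80%; inconclusive = mean reaches 80% but some replicate falls short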;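 note: 0% = neutral control wells and 100% = parthenolide positive control wells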
AF4-AF9 inh: MLL-AF4/AF9 protein interaction inhibition. inhibition, % at 10 µM. AlphaScreen, biotin-AF4 peptide binding to FLAG-AF9. 350,000 compounds, 0.47% hits. P42568;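 active = every replicate reaching a set inhibition limit, whatever the replicate mean, cut at about 25% in these data; inconclusive = mean inhibition reaches that limit but some replicates miss it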;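 note: 0% = plate neutral control median and 100% = total signal loss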
Target sequence (P42568 whole entry, looked up): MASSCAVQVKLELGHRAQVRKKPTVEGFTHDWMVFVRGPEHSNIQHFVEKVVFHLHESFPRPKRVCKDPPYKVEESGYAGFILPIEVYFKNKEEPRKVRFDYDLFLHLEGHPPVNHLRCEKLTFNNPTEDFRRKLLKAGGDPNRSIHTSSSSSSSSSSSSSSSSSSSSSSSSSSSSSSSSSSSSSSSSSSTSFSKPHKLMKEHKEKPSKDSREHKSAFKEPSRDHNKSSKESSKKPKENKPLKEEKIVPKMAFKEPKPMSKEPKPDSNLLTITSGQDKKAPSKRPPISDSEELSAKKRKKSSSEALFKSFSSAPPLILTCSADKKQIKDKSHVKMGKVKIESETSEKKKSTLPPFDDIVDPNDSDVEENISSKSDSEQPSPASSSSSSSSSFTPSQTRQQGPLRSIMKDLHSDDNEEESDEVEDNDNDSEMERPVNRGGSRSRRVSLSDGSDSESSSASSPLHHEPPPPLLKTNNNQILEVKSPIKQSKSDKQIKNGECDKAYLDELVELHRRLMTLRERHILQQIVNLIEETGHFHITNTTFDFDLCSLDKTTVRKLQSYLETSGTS
Wnt act: activators of Wnt/beta-catenin signaling | AID 743398 | 300,000 compounds, 1.2% hits | Wnt/beta-catenin reporter cell assay, activator, plate reader | activation, % at 9.35 µM; in the data active = activation above about 30%, passing the limit was not always enough; inconclusive = no clear call, values can overlap the other calls;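 note: 0% = neutral control wells and 100% = positive control wells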
esBAF inh: inhibitors of esBAF chromatin remodeling in mouse ES cells. Bmi1-luciferase knock-in reporter, 24 h; 100% = twice the neutral-well signal. 350,000 compounds, 2% hits. reporter increase, % at 12.5 µM; in the data active = activation above about 40%; inconclusive = no clear call, values can overlap the other calls;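 note: 0% = median of the plate's neutral control wells and 100% = double that signal; a rise in the Bmi1 reporter signal indicates esBAF inhibition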
Ecoli rRNA inh: inhibitors of bacterial rRNA selective over humanized ribosomes. E. coli WT GFP vs humanized-ribosome RFP mutants, fluorescence, 24 h; active compounds read low; DMSO median 0, no signal -100. 350,000 compounds, 1.6% hits. AID 720706. GFP signal change (wild-type ribosome), % (no concentration beside the values);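 active = significant combined selectivity score with lowered wild-type GFP, culture density cut under 30%, mutant RFP and density less affected; inactive = any of these conditions unmet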
An asterisk follows results filed as active; u = inconclusive; x = no result given; ! = not confirmed by another sample. Rows were chosen to be rich in hits. Some 3.7% of all compounds tested hit in one or more screens of this group.

SMILES	MITF TRPM1 HTS	AF4-AF9 inh	Wnt act	esBAF inh	Ecoli rRNA inh
OC(Cc1nc2ccccc2[nH]1)c1ccccc1Cl (stereo not drawn)	52.6	3.4	-1.4	54.9*	10.7
C[C@H]1CN([C@@H](C)CO)C(=O)c2cccc(NS(=O)(=O)c3ccc(Cl)cc3)c2O[C@H]1CN(C)S(=O)(=O)c1ccccc1	x	0.3	x	-0.5	-2.7
CSc1nc(N)c2c(n1)OC(N)=C(C#N)C2c1cccnc1 (stereo not drawn)	3.4	-1.2	-5.8	x	6.8
O=c1c(Cc2ccc(Cl)cc2Cl)c(O)ccn1Cc1ccncc1	2.4	-2.0	0.1	x	-35.2*
CCOc1ccc(C(=O)NC2=NCCS2)cc1	x	-0.1	12.4	x	4.1
O=C(C1CCCC1)N1C[C@@H]2[C@H](c3ccccc31)[C@H](CO)N2C(=O)Nc1cccc(F)c1	x	-1.3	x	5.4	-1.8
O=C(CP(=O)(c1ccccc1)c1ccccc1)N1CCCCC1	2.2	x	x	4.1	x
COc1cccc(NC(=O)CNC(=O)N2CC(=O)Nc3ccccc32)c1	31.3	0.0	6.2	43.8*	-13.6
O=C(N/N=C/c1ccc(Cl)cc1Cl)c1cccc(F)c1	138.4*	x	38.5*	63.4*	x
CCN(CC)C1CCN(C(=O)c2cc(COc3cccc4cccnc34)on2)C1 (stereo not drawn)	5.1	0.5	1.0	2.7	5.8
COc1ccc(C(=O)Nc2cc(OC)c(Cl)cc2OC)cc1	9.0	-1.8	1.6	x	14.6
CCOc1ccc(Nc2c3ccccc3nc3ccccc23)cc1	-14.3	36.8*	2.2	-15.0	-44.3
Fc1cc(F)cc(NC(=S)N2CCC(c3ccccc3)C2)c1 (stereo not drawn)	30.4	-8.5	14.5	x	-4.0
COc1ccc(C2c3c(ncn(CCCO)c3=N)Oc3ccc4ccccc4c32)cc1 (stereo not drawn)	x	16.7	-2.4	0.9	-46.8*
O=C(Nc1ccccc1C(=O)N/N=C/c1ccc(O)cc1)c1ccccc1	59.5	x	10.5	x	-29.7*
O=C1CCN(Cc2ccccc2)CCN1CCOc1ccccc1	85.0*	-1.1	12.7	9.8	10.9
COc1ccccc1N1CC(C(=O)OCC(=O)Nc2cc(C)on2)CC1=O (stereo not drawn)	-2.6	1.4	-1.7	-0.5	11.9
c1ccc2c(c1)Cc1cc3ccccc3nc1-2	62.4	2.6	44.4*	10.7	7.5
CN(Cc1ccc(C(F)(F)F)cc1)C(=O)[C@H]1O[C@@H](n2ccc(=O)[nH]c2=O)[C@H](O)[C@@H]1O	x	2.9	-1.5	0.7	-3.3
Cc1cc(=O)n2[nH]c(N)c(N=Nc3ccccc3F)c2n1	4.9	4.1	-0.6	x	x
Cc1ccc(S(=O)(=O)/N=C2/C=C(C3C(=O)CC(C)(C)CC3=O)C(=O)c3ccccc32)cc1	x	x	62.5*	u	x
COc1ccc(C(=O)NCCS(=O)(=O)N2CCC3(CC2)OCCO3)cc1	2.6	-2.6	2.8	-2.7	4.3
CC(C)Cc1nnc(NC(=O)Nc2ccccc2)s1	96.3*	1.8	38.3*	53.3*	-8.7
COc1ccc(N2CCN(C(=O)C3CCN(S(=O)(=O)c4c(C)noc4/C=C/N(C)C)CC3)CC2)cc1	1.2	3.8	-1.0	1.6	1.6
COc1cccc(NC(=O)C[C@@H]2CC[C@H]3[C@@H](COc4ccc(NC(C)=O)cc4C(=O)N3C)O2)c1	x	-0.2	x	-1.3	-2.4
SMILES	MITF TRPM1 HTS	AF4-AF9 inh	Wnt act	esBAF inh	Ecoli rRNA inh
COc1ccc(CNC(=O)CN2CCC(NC(=O)c3ccc(OC)cc3)CC2)cc1	-1.9	-1.1	-2.1	2.5	1.7
CCC(=O)Oc1ccc(C(=O)Nc2cccc(C(=O)NC(C)(C)C)c2)cc1	-4.9	x	-0.2	x	x
O=C(/C=C/c1ccc(N2CCCCC2)c([N+](=O)[O-])c1)c1ccc(O)cc1	13.1	16.2	u	60.3*	-52.8
COc1cccc(C(=O)NC(=O)Nc2cc(C)on2)c1	104.7*	1.6	11.4	56.0*	10.2
CC(C)c1[nH]nc2c1C(c1ccc(OC(=O)c3ccco3)cc1)C(C#N)=C(N)O2 (stereo not drawn)	4.0	4.4	-1.1	x	-26.9*
COC(=O)c1ccc(NC(=O)Nc2ccccc2F)cc1	25.4	1.7	-3.1	19.9	-23.9
CCOc1ncccc1C(=O)OCC(=O)NCCc1ccccc1	10.2	x	x	-5.2	x
Cc1nc(C)c(-c2csc(Nc3ccccn3)n2)s1	x	-1.2	21.9	-60.7	-39.5
CCn1cc(Br)c(C(=O)Nc2ccc(Cl)c(Cl)c2)n1	57.7	x	x	64.6*	x
CC1CCN(S(=O)(=O)c2ccc3ccccc3c2)CC1	-7.8	x	-0.6	1.6	x
Cc1cc(C)[n+]2[nH]c(N)c(N=Nc3ccccc3)c2n1	x	4.7	11.5	x	-28.4*
Cc1noc(/C=C/c2ccccn2)c1[N+](=O)[O-]	x	-3.1	-0.4	48.3*	1.5
Nc1ccc(C(=O)O)c(O)c1	-2.1	9.3	-1.7	-3.8	-4.2
C[C@@H]1CCCCO[C@@H](CN(C)C(=O)C2CCCCC2)[C@H](C)CN([C@H](C)CO)C(=O)c2cc(NC(=O)Nc3ccc(C(F)(F)F)cc3)ccc2O1	x	-0.1	x	5.5	2.1
Cc1ccnc(SCC(=O)c2cccs2)n1	93.2*	-3.9	43.8*	x	17.3
CCOC(=O)C(=NC(C)C)NNc1cc(Cl)ccc1Cl	-8.6	-0.6	39.8*	x	-0.5
Cc1cc(C)nc(N/N=C/C(Cl)=C/c2ccccc2)n1	61.2	-3.3	9.1	x	-26.0*
CCOc1ccc(Nc2nc3ccccc3n2C)cc1	95.0*	2.6	26.9	51.8*	1.3
CN(C)c1ccc(-c2cc(O)c3ncccc3c2)cc1	20.5	15.1	13.0	-8.8	-4.4
O=C(Nc1ccccc1C(=O)O)c1cccc(S(=O)(=O)Nc2ccc(Br)cc2)c1	x	-0.7	2.6	0.3	-23.9
Cc1c(C(=O)Nc2ccccc2)csc1-c1ccccc1	107.3*	x	59.2*	x	x
COc1ccc(N2CCN(CCS(=O)(=O)c3cc(Cl)ccc3Cl)CC2)cc1	-8.3	14.6	-1.1	-7.9	-21.6*
O=C(Nc1ccccn1)c1ccc(C(=O)Nc2ccccn2)cc1	x	x	x	27.7	x
O=C(Nc1ccc(Cl)cc1)c1csc(COCCO)n1	x	-1.4	13.2	53.0*	-1.5
Cn1c(SCc2ccccc2)nc(C(F)(F)F)cc1=O	-2.4	-1.8	-1.0	x	-22.9*
O=C(CC1Oc2ccccc2NC1=O)NCCCN1CCCC1=O (stereo not drawn)	-13.9	-4.6	-3.8	8.9	11.8
c1ccc(N=NN2CCOCC2)cc1	x	-1.8	-3.3	11.5	7.8
O=S(=O)(/N=C(/Nc1ccc(Cl)c(S(=O)(=O)Nc2ccccc2Cl)c1)c1ccc(F)cc1)c1ccccc1	-0.6	-1.2	-1.5	x	-28.2*!
OC[C@H]1O[C@@H](c2nc(-c3nc(-c4ccc(F)cc4)no3)cs2)[C@H](O)[C@@H]1O	x	-3.2	61.1*	4.2	x
